# From PubChem BioAssay (NCATS)
# “And” between values parts separate entries of the source, which are not always exact repeats. Equal values may be shown once. Results filed as inconclusive are left out. The source made the active and inactive calls. Unless noted, the call rests on the fitted dose curve; in most records, active means well fitted curve in the direction sought with a large enough effect; inconclusive means small, poorly fitted or top-dose-only effect, or another doubt; inactive means no such curve, though single readings can be large; an effect the other way counts as inactive or inconclusive.
# What was measured:
# [1] = target: Cytochrome P450 2C9 (Homo sapiens) (UniProt P11712); experiment: qHTS Assay for Inhibitors and Substrates of Cytochrome P450 2C9 (AID 883); further: nearly all actives have a fitted effect of over 60% in size; further: potency means the concentration at half of the fitted maximal effect
# Summary of the method: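 Turnover of Luciferin-H (100uM, KM) by 10nM human CYP2C9 was measured over 60 min at 37C with NADPH regeneration; inhibitors and some substrates reduce luminescence. Data normalized to sulphaphenazole 57uM.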
# [2] = target: Peroxisome proliferator-activated receptor delta (Homo sapiens) (UniProt Q03181); experiment: qHTS assay for small molecule agonists of peroxisome proliferator-activated receptor delta signaling (AID 588534; calls by dose curve;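 further: 0% = DMSO basal wells and 100% = positive control agonist at 10 µM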)
# Summary of the method: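 Agonist-mode qHTS; reporter cells, 5 hrs 37 C pre-incubation; compound titration, 18 hrs 37 C; CCF4 dye, 2 hrs RT; fluorescence read. EC50/efficacy via Hill fit.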
# [3] = qHTS assay for small molecule antagonists of peroxisome proliferator-activated receptor delta signaling (AID 588535); settings: HEK293T PPARd-UAS-bla, beta-lactamase FRET ratio, 18 h; 460 nm channel;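 further: cells co-treated with a PPAR-delta agonist as stimulator during compound exposure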
# Summary of the method: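 Titrations were run on PPAR-delta-UAS-bla HEK293T cells in charcoal/dextran-stripped serum, incubated 18 h at 37 C. CCF4 fluorescence (460/530 nm) after 2 h RT; Hill equation yields IC50 and maximal response.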
# [4] = target: Vitamin D3 receptor (Homo sapiens) (UniProt P11473); experiment: qHTS assay for small molecule antagonists of vitamin D receptor signaling (AID 588541; calls by dose curve;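 further: receptor activated by calcitriol during compound treatment; series mostly up to about 77 µM; on the % scale 0 is the no-effect control and ±100 the full control effect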)
# Summary of the method: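 Antagonist-mode beta-lactamase reporter assay: HEK293T VDR-UAS-bla cells were exposed to titrated compound alongside 1-alpha,25-dihydroxyvitamin D3 at 3 nM final for 16 h. Values were normalized to the 50 nM agonist control and DMSO basal, with IC50 and efficacy from Hill equation fits.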
# [5] = target: Vitamin D3 receptor (Homo sapiens) (UniProt P11473); experiment: qHTS assay for small molecule agonists of vitamin D receptor signaling (AID 588543; calls by dose curve;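 further: 0% = DMSO basal and 100% = reference agonist control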)
# Summary of the method: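 Agonist-mode beta-lactamase reporter: HEK293T VDR-UAS-bla cells in charcoal-stripped 2% FBS, compound series 16 h 37 C, CCF4 2 h RT. EC50 from Hill fit, scaled against DMSO and 50 nM calcitriol control.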
# [6] = qHTS assay for small molecule agonists of retinoid X receptor alpha signaling (AID 588544); settings: HEK293T RXRa-UAS-bla, beta-lactamase reporter, 18 h; 530 nm emission
# [7] = qHTS assay for small molecule antagonists of retinoid X receptor alpha signaling (AID 588546; active means well fitted inhibition curve with a large enough effect in the signal ratio, with a control signal flat, not every such curve was filed as active; the % refers to the signal ratio;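 further: cells stimulated with 9-cis-retinoic acid as agonist; on the % scale 0 is the no-effect control and ±100 the full control effect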); settings: HEK293T RXRa-UAS-bla, beta-lactamase ratio, antagonist mode; measured here: W530 green channel, cytotoxicity proxy
# Summary of the method: (§1)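 Beta-lactamase reporter inhibition, read as CCF4 fluorescence ratio (ex 405, em 460/530 nm) after 2 h at RT. HEK293T UAS-bla cells, 2500/well, were stimulated with 9-cis-RA at 500 or 100 nM final alongside test compound for 18 h at 37 C.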
# [8] = target: Retinoic acid receptor RXR-alpha (Homo sapiens) (UniProt P19793); experiment: as above; settings: HEK293T RXRa-UAS-bla, beta-lactamase ratio, antagonist mode
# Summary of the method: as §1
# [9] = target: Thyroid hormone receptor beta (Homo sapiens) (UniProt P10828); experiment: qHTS assay for small molecule antagonists of thyroid hormone receptor beta signaling (AID 588547; active means well fitted inhibition curve with a large enough effect in the signal ratio, with a control signal flat, not every such curve was filed as active; the % refers to the signal ratio;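 further: cells stimulated with 0.4 nM T3 agonist during compound exposure; series mostly up to about 77 µM; on the % scale 0 is the no-effect control and ±100 the full control effect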); settings: TR-UAS-bla HEK293, beta-lactamase ratio, antagonist mode, 18 h
# Summary of the method: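 Inhibition of T3-driven (0.4nM final) beta-lactamase reporter activity was measured over 0.59 nM to 92 uM compound after 18 h at 37 C. The cells were GripTite HEK293 TR-UAS-bla in charcoal/dextran-stripped serum, with CCF4 ratio read-out and IC50 from Hill fits.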
# [10] = qHTS assay for small molecule agonists of the antioxidant response element (ARE) signaling pathway (AID 651741; active means well fitted activation curve with a large enough effect in the signal ratio; the % refers to the signal ratio; further: potency means the concentration at half of the fitted maximal effect; on activation: % of control where 0% means no effect)
# Summary of the method: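 Beta-lactamase reporter under ARE control in HepG2 cells, 2,000 per well, was induced by 16 h compound treatment at 37 C. Read-out was fluorescence from LiveBLAzer B/G FRET substrate after 2 h at room temperature.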
# [11] = qHTS assay for small molecule activators of the p53 signaling pathway (AID 651743; active means well fitted activation curve with a large enough effect in the signal ratio, not every such curve was filed as active; the % refers to the signal ratio; further: potency means the concentration at half of the fitted maximal effect; on activation: series mostly up to about 92 µM; % of control where 0% means no effect); settings: HCT-116 p53RE-bla, beta-lactamase FRET ratio, 16 h; activation: stronger effect = higher value
# Summary of the method: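 After 16 hours compound treatment at 37 C, HCT-116 cells stably expressing p53RE-driven beta-lactamase were loaded with LiveBLAzer B/G FRET substrate for 2 hours at room temperature. Fluorescence intensity served as the p53 activation read-out.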
# [12] = qHTS assay for small molecule activators of the nuclear factor-kappa B (NF-kB) signaling pathway (AID 651749; active means well fitted activation curve with a large enough effect in the signal ratio; the % refers to the signal ratio; further: series mostly up to about 77 µM; % of control where 0% means no effect); settings: NF-kB-bla ME-180 cells, beta-lactamase FRET ratio, 16 h; activation: stronger effect = higher value
# Summary of the method: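 Activation measured after 16 hr compound treatment at 37C, 5% CO2, of 2,000 ME-180 cells/well stably expressing an NF-kB response element–driven beta-lactamase reporter, via FRET-disruption fluorescence.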
# [13] = qHTS assay for environmental chemicals that activate the Aryl hydrocarbon Receptor (AhR) signaling pathway (AID 651777); settings: 1A2-DRE human hepatoma cells, luciferase, 24 h; activation: stronger effect = higher value; further: % of control where 0% means no effect; nearly all actives have a fitted effect of over 15% in size
# Summary of the method: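 AhR activation is scored as a rise in luciferase from a stable DRE–CYP1A2 promoter construct in human hepatoma cells. Treatment lasts 24 hr at 37 C; detection uses One-Glo after 30 min at room temperature.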
# [14] = target: Peroxisome proliferator-activated receptor alpha (Homo sapiens) (UniProt Q07869); experiment: qHTS assay for small molecule agonists of the peroxisome proliferator-activated receptor alpha (PPARalpha) signaling pathway (AID 651778); settings: PathHunter PPARalpha complementation, chemiluminescence, 6 h; stronger effect = higher value; further: % of control where 0% means no effect
# Summary of the method: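 Chemiluminescence from complemented enzyme reported PPARalpha activation in cells after 6 hr of compound treatment at 37 C. The detection reagent was incubated for 60 min at room temperature, and compounds were scored as agonists.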
# [15] = qHTS assay for small molecule agonists of the antioxidant response element (ARE) signaling pathway measured by Nrf2-dependant transcriptional activity (AID 720636; active means well fitted curve in the direction sought with a large enough effect in the repeat runs; an effect the other way counts as inactive or inconclusive;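 further: HepG2 cells with an ARE-driven luciferase reporter; % of control where 0% means no effect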)
# Summary of the method: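 First, ARE-luc HepG2 cells attached for 6 hr at 37 C in 1% dialyzed FBS medium. Next, compound or DMSO was added and incubated 16 hr. Finally, ONE-Glo reagent was added and luminescence measured after 30 min.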
# [16] = qHTS assay for small molecule agonists of the antioxidant response element (ARE) signaling pathway measured by Nrf2-dependant transcriptional activity - cell viability counter screen (AID 720653; active means well fitted curve in the direction sought with a large enough effect in the repeat runs; an effect the other way counts as inactive or inconclusive; further: on the % scale 0 is the no-effect control and ±100 the full control effect); settings: ARE-bla HepG2 viability, CellTiter-Glo ATP luminescence, 16 h; stronger effect = lower value
# Summary of the method: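 Cytotoxicity counter screen: intracellular ATP quantified by CellTiter-Glo luminescence in the same ARE-bla HepG2 plates, after 16 h compound exposure and a 2 h beta-lactamase substrate step.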
# [17] = qHTS assay for cell viability of HEK293 cells (AID 743288); settings: ATP luminescence (CellTiter-Glo), 18 h; max response: stronger effect = lower value; further: nearly all actives have a fitted effect of over 50% in size; further: potency means the concentration at half of the fitted maximal effect
# Summary of the method: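 Readout is luciferase-coupled ATP content (CellTiter-Glo luminescence, 30 min room temperature) as a measure of metabolically competent cells. Parental HEK293 cells were plated 5 h or more before compound addition, then treated 18 h at 37 C.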
# [18] = qHTS assay for cell viability of the p53RE-bla HCT-116 cell line (AID 743292); further: on the % scale 0 is the no-effect control and ±100 the full control effect; nearly all actives have a fitted effect of over 55% in size
# Summary of the method: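 Quantitative high-throughput format: compounds in DMSO were pinned onto p53RE-bla HCT-116 cells (4,000/well) and incubated 16 h at 37 C. Total intracellular ATP, read by CellTiter-Glo luminescence, reflects viable cell number.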
# [19] = target: Nuclear receptor subfamily 1 group I member 2 (Rattus norvegicus) (UniProt Q9R1A7); experiment: qHTS assay for small molecule activators of the rat pregnane X receptor (rPXR) signaling pathway (AID 651751; call rule not given here; further: 0% is about no effect); settings: rPXR reporter cells, luciferase (One-Glo), 24 h
# [20] = target: DNA dC->dU-editing enzyme APOBEC-3G (Homo sapiens) (UniProt Q9HC16); experiment: qHTS for inhibitors of Vif-A3G interactions: Validation (AID 588379); further: 0% is about no effect
# Summary of the method: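 Yellow fluorescence (Ex 488, Em 500-530) of Vif-coexpressing HeLa A3G-eYFP cells, scanned by Acumen cytometer, reports blocked A3G degradation. Cells plated at 700/well overnight at 37 deg C before compound addition, then a further overnight compound incubation at 37 deg C.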
# Sequence of Nuclear receptor subfamily 1 group I member 2 (Rattus norvegicus) (Q9R1A7 whole entry, looked up): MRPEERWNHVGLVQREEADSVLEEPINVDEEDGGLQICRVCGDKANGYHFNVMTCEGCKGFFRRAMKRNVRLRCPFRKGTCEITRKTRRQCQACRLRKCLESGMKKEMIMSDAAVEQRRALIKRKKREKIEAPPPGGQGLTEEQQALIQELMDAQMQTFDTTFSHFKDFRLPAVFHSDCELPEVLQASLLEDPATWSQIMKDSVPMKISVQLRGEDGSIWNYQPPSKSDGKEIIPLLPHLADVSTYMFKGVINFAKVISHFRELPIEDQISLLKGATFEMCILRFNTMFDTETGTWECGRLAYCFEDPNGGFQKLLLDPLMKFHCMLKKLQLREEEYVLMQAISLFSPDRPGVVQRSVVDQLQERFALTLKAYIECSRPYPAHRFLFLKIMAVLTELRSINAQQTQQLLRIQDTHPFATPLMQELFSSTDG
# Sequence of Vitamin D3 receptor (Homo sapiens) (P11473 whole entry, looked up): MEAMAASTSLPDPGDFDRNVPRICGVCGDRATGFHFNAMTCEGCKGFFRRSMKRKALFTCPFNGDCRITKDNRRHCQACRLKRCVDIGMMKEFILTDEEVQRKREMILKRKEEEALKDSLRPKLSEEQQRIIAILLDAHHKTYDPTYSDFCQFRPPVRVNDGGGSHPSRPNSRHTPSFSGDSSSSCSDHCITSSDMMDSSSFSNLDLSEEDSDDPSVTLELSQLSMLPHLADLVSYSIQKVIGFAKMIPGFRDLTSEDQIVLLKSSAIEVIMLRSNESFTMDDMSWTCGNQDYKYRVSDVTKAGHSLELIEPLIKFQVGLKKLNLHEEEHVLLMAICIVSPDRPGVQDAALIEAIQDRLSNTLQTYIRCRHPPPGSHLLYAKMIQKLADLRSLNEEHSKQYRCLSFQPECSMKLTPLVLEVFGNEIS
# Sequence of Cytochrome P450 2C9 (Homo sapiens) (P11712 whole entry, looked up): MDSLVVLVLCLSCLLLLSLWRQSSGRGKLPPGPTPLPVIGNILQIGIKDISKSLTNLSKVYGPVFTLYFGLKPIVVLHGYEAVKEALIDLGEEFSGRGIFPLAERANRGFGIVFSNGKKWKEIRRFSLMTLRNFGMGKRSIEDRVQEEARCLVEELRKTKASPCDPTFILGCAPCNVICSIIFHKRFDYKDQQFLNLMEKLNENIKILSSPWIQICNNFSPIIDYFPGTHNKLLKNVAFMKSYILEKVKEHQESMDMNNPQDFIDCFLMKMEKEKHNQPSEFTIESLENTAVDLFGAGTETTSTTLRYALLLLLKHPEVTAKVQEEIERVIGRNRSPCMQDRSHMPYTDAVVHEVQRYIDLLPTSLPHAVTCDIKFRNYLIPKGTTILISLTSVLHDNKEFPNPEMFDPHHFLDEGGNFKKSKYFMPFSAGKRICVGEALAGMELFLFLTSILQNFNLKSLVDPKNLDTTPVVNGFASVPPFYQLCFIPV
# Sequence of Peroxisome proliferator-activated receptor alpha (Homo sapiens) (Q07869 whole entry, looked up): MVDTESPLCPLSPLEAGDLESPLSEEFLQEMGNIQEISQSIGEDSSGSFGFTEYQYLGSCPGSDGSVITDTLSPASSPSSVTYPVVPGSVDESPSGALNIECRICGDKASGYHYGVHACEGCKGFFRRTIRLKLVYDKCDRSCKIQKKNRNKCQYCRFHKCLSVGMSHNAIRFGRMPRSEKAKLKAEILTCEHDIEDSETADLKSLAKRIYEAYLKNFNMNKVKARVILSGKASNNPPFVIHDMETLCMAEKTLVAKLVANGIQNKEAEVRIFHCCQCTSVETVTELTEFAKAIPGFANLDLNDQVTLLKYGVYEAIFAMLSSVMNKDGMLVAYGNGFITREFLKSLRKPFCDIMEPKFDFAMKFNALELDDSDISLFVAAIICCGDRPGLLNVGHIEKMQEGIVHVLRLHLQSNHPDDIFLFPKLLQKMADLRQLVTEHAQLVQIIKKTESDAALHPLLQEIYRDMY
# Sequence of DNA dC->dU-editing enzyme APOBEC-3G (Homo sapiens) (Q9HC16 whole entry, looked up): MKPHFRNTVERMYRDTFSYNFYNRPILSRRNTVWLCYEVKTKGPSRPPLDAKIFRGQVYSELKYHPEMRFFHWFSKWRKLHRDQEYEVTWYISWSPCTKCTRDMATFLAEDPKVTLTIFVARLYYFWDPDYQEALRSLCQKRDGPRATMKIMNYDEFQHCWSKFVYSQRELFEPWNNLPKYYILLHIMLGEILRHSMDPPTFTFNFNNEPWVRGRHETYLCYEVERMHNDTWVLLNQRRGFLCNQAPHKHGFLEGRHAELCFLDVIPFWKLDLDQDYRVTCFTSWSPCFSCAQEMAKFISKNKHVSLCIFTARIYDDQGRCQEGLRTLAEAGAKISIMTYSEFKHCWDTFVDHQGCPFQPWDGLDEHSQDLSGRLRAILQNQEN
# Sequence of Retinoic acid receptor RXR-alpha (Homo sapiens) (P19793 whole entry, looked up): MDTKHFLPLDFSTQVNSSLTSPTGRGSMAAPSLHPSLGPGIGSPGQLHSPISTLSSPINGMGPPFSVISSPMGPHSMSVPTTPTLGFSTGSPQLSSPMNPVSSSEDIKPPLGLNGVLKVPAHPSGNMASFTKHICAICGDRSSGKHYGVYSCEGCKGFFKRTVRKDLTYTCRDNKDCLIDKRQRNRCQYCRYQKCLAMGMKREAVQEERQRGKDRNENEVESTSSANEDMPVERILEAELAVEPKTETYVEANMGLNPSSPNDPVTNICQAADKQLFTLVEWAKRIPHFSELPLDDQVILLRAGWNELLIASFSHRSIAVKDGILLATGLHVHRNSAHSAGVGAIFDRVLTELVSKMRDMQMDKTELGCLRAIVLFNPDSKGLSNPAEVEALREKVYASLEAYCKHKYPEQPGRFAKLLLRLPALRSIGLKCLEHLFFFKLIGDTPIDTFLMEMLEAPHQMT
# Sequence of Peroxisome proliferator-activated receptor delta (Homo sapiens) (Q03181 whole entry, looked up): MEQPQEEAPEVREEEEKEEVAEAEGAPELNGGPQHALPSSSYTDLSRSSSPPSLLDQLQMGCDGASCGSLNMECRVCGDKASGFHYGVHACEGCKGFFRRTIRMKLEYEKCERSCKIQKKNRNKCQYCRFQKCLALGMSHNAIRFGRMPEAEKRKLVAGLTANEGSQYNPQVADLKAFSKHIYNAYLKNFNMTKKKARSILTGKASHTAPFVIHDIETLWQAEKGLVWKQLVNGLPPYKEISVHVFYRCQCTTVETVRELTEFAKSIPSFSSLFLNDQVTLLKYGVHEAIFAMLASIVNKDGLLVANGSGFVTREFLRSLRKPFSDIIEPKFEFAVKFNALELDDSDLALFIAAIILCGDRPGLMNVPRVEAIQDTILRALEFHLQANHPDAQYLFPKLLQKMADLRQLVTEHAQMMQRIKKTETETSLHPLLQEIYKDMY
# Sequence of Thyroid hormone receptor beta (Homo sapiens) (P10828 whole entry, looked up): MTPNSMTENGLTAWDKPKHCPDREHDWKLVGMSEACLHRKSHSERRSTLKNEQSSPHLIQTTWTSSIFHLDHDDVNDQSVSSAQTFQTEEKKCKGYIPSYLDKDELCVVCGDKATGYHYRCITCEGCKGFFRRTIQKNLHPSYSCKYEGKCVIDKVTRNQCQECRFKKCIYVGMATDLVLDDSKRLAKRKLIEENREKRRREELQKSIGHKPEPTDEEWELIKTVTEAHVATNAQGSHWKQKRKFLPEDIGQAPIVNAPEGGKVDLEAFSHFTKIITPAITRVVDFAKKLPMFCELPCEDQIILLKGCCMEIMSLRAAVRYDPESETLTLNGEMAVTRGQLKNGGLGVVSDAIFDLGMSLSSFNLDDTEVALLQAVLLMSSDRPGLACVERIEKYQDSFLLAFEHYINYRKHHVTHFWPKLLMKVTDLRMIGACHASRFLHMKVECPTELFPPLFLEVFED
smiles,measurement,setting,value
CC(C)[C@@]1(NC(=O)[C@@H]2C[C@H]3c4cccc5[nH]cc(c45)C[C@@H]3N(C)C2)O[C@]2(O)[C@H]3CCCN3C(=O)[C@H](Cc3ccccc3)N2C1=O,Potency,[1],2.51 µM (active)
C[C@@]12CC[C@H]3[C@@H](CC[C@@H]4C[C@H]5S[C@H]5C[C@]43C)[C@H]1CC[C@H]2O,Potency,[1],0.005 µM (active)
CN1Cc2c(ccc3c2OCO3)[C@@H]2[C@@H](O)Cc3cc4c(cc3[C@@H]21)OCO4,Potency,[1],inactive
CCCCCCCCCc1ccc(O)cc1,outcome,[2],inactive
same,max response,[3],-9.37% and -27.9%
same,outcome,[4],inactive
same,outcome,[5],inactive
same,max response,[6],-5.72%
same,max response,[7],-16.1%
same,max response,[8],0.938% (inactive)
same,activity change % (negative = inhibition),[9],4.44% (inactive)
same,Potency,[10],75 µM (active) and 30.6 µM (active)
same,activation,[11],-1.55% (inactive) and -0.009% (inactive)
same,activation,[12],1.31% (inactive)
same,activation,[13],10.9% (inactive) and 1.36% (inactive)
same,max response,[14],6.94% (inactive) and 6.09% (inactive)
same,outcome,[15],inactive
same,max response,[16],-6.51% (inactive) and -5.9% (inactive)
same,max response,[17],-7.88% (inactive)
same,Potency,[18],inactive
same,max response,[19],-1.03% (inactive) and 0.419% (inactive)
O=C1C=C2C=C[C@H]3C[C@@]2(O1)[C@H]1CCCCN31,Potency,[1],inactive
C[N+]1=Cc2cc3c(cc2CC1)OCO3,Potency,[1],inactive
same,outcome,[20],inactive
O=C1C(Cl)=C(Cl)C(=O)C(Cl)=C1Cl,max response,[3],-78.9%
same,Potency,[10],26.6 µM (active)
same,Potency,[11],25.1 µM (active)
same,max response,[14],-6.11% (inactive)
same,Potency,[17],39.8 µM (active)
same,max response,[19],-2.19% (inactive)
CNC(=O)N(C)c1nnc(C(C)(C)C)s1,outcome,[2],inactive
same,max response,[3],22%
same,outcome,[4],inactive
same,outcome,[5],inactive
same,max response,[6],-5.03%
same,max response,[7],-11.1%
same,max response,[8],-28.5% (inactive)
same,activity change % (negative = inhibition),[9],-7.26% (inactive)
same,Potency,[10],inactive
same,activation,[11],-3.47% (inactive)
same,activation,[12],-0.0908% (inactive)
same,activation,[13],3.03% (inactive)
same,max response,[14],-3.93% (inactive)
same,max response,[16],4.89% (inactive)
same,max response,[17],-3.03% (inactive)
same,Potency,[18],inactive
same,max response,[19],4.69% (inactive)
c1cncc([C@H]2CCCCN2)c1,Potency,[1],7.94 µM (active)
same,outcome,[20],inactive
CN1[C@@H]2CC[C@H]1CC(O)C2 (stereo partly drawn),Potency,[1],inactive
COc1cc2c(c(OC)c1OC)-c1ccc(O)c(=O)cc1[C@@H](NC(C)=O)CC2,Potency,[1],inactive
CN1CC[C@]2(C)c3cc(O)ccc3N(C)[C@@H]12,Potency,[1],25.1 µM (active)
COc1cc(N)c(Cl)cc1C(=O)N[C@@H]1CN2CCC1CC2,outcome,[20],inactive
